Measured values taken from PubChem BioAssay AID463082 (The Scripps Research Institute Molecular Screening Center, 2010).
The campaign covered roughly 330,000 compounds. About 4,900 (1.5%) were called active.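 How the source made its calls: active means inhibition above the mean inhibition across the screen plus 3 SD (cut at about 25% in these data); inactive means the rest.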 The list comes from a sample in which actives are over-represented; it also holds similar structures and randomly drawn compounds.

The molecules below were run against Platelet-activating factor acetylhydrolase (Homo sapiens) (UniProt Q13093) (assay: inhibition of plasma PAF acetylhydrolase – biochemical, fluorescence polarization, human, primary screen (AID 463082;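 further: inhibitors block binding of the rhodamine activity-based probe so polarization drops; 0% = enzyme with DMSO and 100% = wells lacking pPAFAH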)). Conditions: recombinant pPAFAH, FP-rhodamine probe fluorescence polarization; at 3.39 µM; hits give high values.
Chain of Platelet-activating factor acetylhydrolase (Homo sapiens) (Q13093 whole entry, looked up): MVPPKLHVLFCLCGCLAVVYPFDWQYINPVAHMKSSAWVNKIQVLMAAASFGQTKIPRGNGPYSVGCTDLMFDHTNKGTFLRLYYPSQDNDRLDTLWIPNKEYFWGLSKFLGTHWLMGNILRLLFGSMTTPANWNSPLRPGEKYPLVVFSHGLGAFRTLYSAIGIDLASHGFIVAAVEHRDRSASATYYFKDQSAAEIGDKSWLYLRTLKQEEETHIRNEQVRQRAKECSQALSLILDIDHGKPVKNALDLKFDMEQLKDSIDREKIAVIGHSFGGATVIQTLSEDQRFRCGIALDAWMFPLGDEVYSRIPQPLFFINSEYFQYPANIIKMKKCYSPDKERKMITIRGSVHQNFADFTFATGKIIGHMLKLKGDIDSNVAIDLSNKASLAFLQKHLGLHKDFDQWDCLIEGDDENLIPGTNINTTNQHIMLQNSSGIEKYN

inhibition, inactive:
CCc1ccc(N2CC(O)=C(c3nc4ccccc4c(=O)[nH]3)C2=N)cc1 -1.78%, O=C(NOCc1ccccc1)c1cccc([N+](=O)[O-])c1 7.75%, CC(Cc1cccs1)N(Cc1ccc(Cl)cc1)C(=O)c1ccncc1 (stereo not given) 6.35%, CCc1ccc(CN2C(=O)c3ccccc3C2C(=O)NCC2CCCO2)cc1 (stereo not given) 7.1%, COc1ccccc1OCc1nnc(SCC(N)=O)n1-c1ccccc1 -7.86%, CC(=O)c1c(C)[nH]c(C(=O)COC(=O)c2cccc(S(=O)(=O)N(C)c3ccccc3)c2)c1C -1.03%, CC(=O)Nc1ccc(S(=O)(=O)Nc2cccc(NC(=O)C(C)(C)C)c2)cc1 6.07%, COc1ccc(CN2C3CCCC2CC(NC(=O)c2cccc(F)c2)C3)cc1 (stereo not given) 0.56%, COC(=O)c1c(C)oc(C)c1S(=O)(=O)NCc1ccc(Cl)cc1 -8.68%, CC(CC(=O)N1CCN(c2ccccc2)CC1)c1ccccc1 (stereo not given) 0.04%, Cc1noc(C)c1NC(=O)Nc1ccc2c(c1)C(=O)N([C@H](C)CO)C[C@H](C)[C@@H](CN(C)C(=O)Nc1ccc(C(F)(F)F)cc1)O2 -10.3%, COc1ccccc1OCCNC(=O)C(CCSC)NC(=O)COc1ccccc1 (stereo not given) 1.04%, CCOc1ccc(N/C(N)=N/c2nc(C)c(C)c(=O)[nH]2)cc1 5.08%, Cc1cccc(C)c1NC(=O)CNC(=O)C1CCCC1 -3.74%, CC(C)C[C@H](NC(=O)N1CCn2c1nc1ccccc12)C(=O)NC1CC1 1.86%, COc1cccc(N2CC(NS(=O)(=O)c3ccc(Cl)cc3)CC2=O)c1 (stereo not given) 9.38%, Cc1ccc(C(=O)Nc2ccc3c(c2)OCO3)cc1S(=O)(=O)N1CCCCC1 14.5%, Cc1ccc(Nc2c(F)c(F)c(F)c(F)c2C(=O)O)c(C)c1 8.5%, O=C(CSc1ncnc2c1oc1ccccc12)NC1CCCC1 -0.51%, CCOc1ccc(NS(=O)(=O)c2ccc(C(=O)NC3CCN(Cc4ccccc4)CC3)cc2)cc1 24.1%, CCCCNC(=O)CCn1c(=O)c2ccccc2n(Cc2cc(C)ccc2C)c1=O 1.95%, CC[C@]12c3[nH]c4cc(CCC(=O)N(C)C)ccc4c3CCN1C(=O)[C@@H](CC(=O)NCC13CC4CC(CC(C4)C1)C3)C[C@@H]2C(=O)N1CCN(C(=O)C2CC2)CC1 1.87%, CCCCC1=CC2=CC(=O)C(C)(OC(=O)CC)C(=O)C2=CN1CCCOC(C)C (stereo not given) -0.51%, CCOC(=O)NNc1cc(C(F)(F)F)ccn1 3.11%, CCOC(=O)C(CCOc1cccc(CC)c1)C(=O)OCC 5.98%, O=C(CNC(=O)c1n[nH]c2ccccc12)Nc1cc(Cl)ccc1Cl -4.9%, Cc1cc(C)cc(N(CC(=O)NC2CCCC2)C(=O)CCC(=O)Nc2nccs2)c1 1.33%, O=C(CSC1=Nc2ccccc2C2=NC(CC(=O)NCc3ccco3)C(=O)N12)NCc1ccco1 (stereo not given) 5.99%, CC(=O)Nc1ccc(S(=O)(=O)Nc2ccc(-c3ccc4nnc(C)n4n3)cc2)cc1 3.56%, Cc1cc(C)cc(NS(=O)(=O)c2ccc(F)cc2)c1 5.58%, CC(=O)Nc1ccc(S(=O)(=O)Nc2ccc(N3CCOCC3)c(F)c2)cc1 5.29%, Cc1ccc(S(=O)(=O)N2CCCCC2)cc1NC(=O)[C@@H]1CCCN1C(=O)c1cccs1 4.96%, Cn1nc([N+](=O)[O-])nc1Sc1ccc(C(C)(C)C)cc1 8.17%, CCN(Cc1ccccc1)C(=O)Cc1ccc(OC)c(S(=O)(=O)N2CCOCC2)c1 -1.51%, O=C(CN1C(=O)NC2(CCCC2)C1=O)Nc1cc(C(F)(F)F)ccc1N1CCOCC1 6.53%, COCCCNC(=O)CC1C[C@H](C(=O)N2CCCCC2)[C@@]2(CCc3ccccc3)c3[nH]c4ccccc4c3CCN2C1=O (stereo not given in full) 1.17%, COc1ccc(NC(=O)c2cc(-c3ccc(C)o3)nc3ccccc23)cc1 11.4%, Cc1cc(C)c(C2C3=C(Nc4c2c(C)nn4-c2ccccn2)c2ccccc2C3=O)c(C)c1 (stereo not given) -8.35%, COc1ccc(CN2C(CC(=O)Nc3cccnc3)c3ccc(C(F)(F)F)cc3S2(=O)=O)cc1 (stereo not given) 6.11%, CC(=O)Nc1ccc(NC(=O)C2CCCN(S(=O)(=O)c3ccc(Cl)cc3)C2)cc1 (stereo not given) 0.93%, CN(C)c1nccc(NCc2ccccc2)c1C#N 5.61%, COc1ccccc1OCCC(=O)OCC(=O)NC(=O)NC(C)(C)C 2.65%, COc1nc(Oc2ccc(=O)n(C)n2)nc(N(C)C)n1 1.86%, O=C(Nc1ccccc1)c1ccc2nsnc2c1 -5.05%, Oc1ccc2ccccc2c1N=Nc1nccs1 17.6%, Cc1c(C(=O)OCC(=O)N(CCC#N)c2ccccc2)oc2c1ccc1ccccc12 -0.27%, C/C(=N\NC(=O)COc1ccc(C)cc1[N+](=O)[O-])c1ccc2c(c1)OCCO2 4.11%, COC(=O)C1(CCSC)NC(c2ccc(OC)cc2OC)C2C(=O)N(c3cccc(C(C)=O)c3)C(=O)C21 (stereo not given) 8.06%, Cc1sc2nc(CSCC(=O)NC3CCCCC3)[nH]c(=O)c2c1C 9.75%, CONc1nc2nonc2nc1NOC 4.61%, Cc1nn(CC(=O)N/N=C/c2ccc(F)cc2)c(C)c1[N+](=O)[O-] -6.43%, CSc1ccc(C(=O)C2CCCN(C(=O)c3ccc(C)nc3)C2)cc1 (stereo not given) 5.05%, COC(=O)[C@@]12CCCN1[C@H](c1ccc(-c3ccc(F)cc3)c(OC)c1)[C@H]1C(=O)N(C)C(=O)[C@H]12 -3.21%, Cc1ccc(N=Cc2c(O)cc(C)oc2=O)c(C)c1 -5.2%, CCOC(=O)CSc1nnc(CNC(=O)c2cccs2)n1-c1cc(OC)ccc1OC 4.54%, C=C(C)COc1ccc(-c2n[nH]c(C)c2-c2ccccc2)c(O)c1 13.4%, Cc1cc(C)n(C(=O)c2ccc(C)c(S(=O)(=O)N3CCOCC3)c2)n1 2.24%, Cn1c(=O)c2c(nc(N3CCCCCC3)n2CC(O)COc2ccc(Cl)cc2)n(C)c1=O (stereo not given) 4.56%, CC(=O)Nc1cccc(/C(C)=N/NC(=O)c2c(-c3ccccc3Cl)noc2C)c1 5.03%, O=C(COC(=O)c1ncc(Cl)c(Cl)c1Cl)NCc1ccccc1 14.3%, CCOC(=O)c1c(-c2ccccc2)oc2ccc(OCC(=O)NN)cc12 3.22%

inhibition, active:
CCC(=O)Nc1sc(C(=O)Nc2ccccc2)c(C)c1C(=O)OC 50.5%, Cc1ccc(NC(=O)N2CCC(c3nc4c(nnn4Cc4c(F)cccc4Cl)c(=O)[nH]3)CC2)cc1 27.7%, COc1ccccc1N1CC(O)=C(c2nc3ccccc3s2)C1=N 32.9%, Cc1ccc(NS(=O)(=O)c2ccc(N/N=C/c3ccccc3OCC(=O)O)c([N+](=O)[O-])c2)c(C)c1 88.4%, CCCCCCCCCCCCCCCC(=O)OC/C=C(C)/C=C/C=C(C)/C=C/C1=C(C)CCCC1(C)C 25.7%, Cc1ccc(-c2noc(CSc3nnc(-c4ccncc4)n3-c3ccc(F)cc3)n2)cc1 61.4%, CN(C)C(=O)c1nc2ccc(Cl)cn2c1CNCc1cccc(OC(F)(F)F)c1 27.7%, CCCCC(=O)Nc1ccc2c(c1)C(=O)NC2=O 34.6%, C=CCn1c(=S)[nH]c2scc(-c3ccco3)c2c1=O 42.6%, O=C(Nc1nc(-c2ccco2)c(-c2ccco2)s1)c1ccco1 43%, Cc1cc(C(=O)N/N=C/c2ccc(O)c([N+](=O)[O-])c2)c(C)n1-c1ccc(F)cc1 33.4%, O=C(COC(=O)Cc1ccc(F)cc1)Nc1cc(S(=O)(=O)N2CCOCC2)ccc1N1CCCC1 31%, Cc1ccc(NC(=O)c2c(NC(=O)CCC(=O)O)sc3c2CCCCC3)cc1 24.6%, O=C(NCCCN1CCCC1=O)c1ccc(S(=O)(=O)Nc2ccccc2)cc1 28.1%
